Here are results for nine molecules from PubChem BioAssay AID743193 (National Center for Advancing Translational Sciences (NCATS), 2013).

Records with an inconclusive call do not appear. The source made the active and inactive calls. The call rests on the fitted dose curve; in most records, active means well fitted curve in the direction sought with a large enough effect; inconclusive means small, poorly fitted or top-dose-only effect, or another doubt; inactive means no such curve, though single readings can be large or run the other way.

Sequence of Glyceraldehyde-3-phosphate dehydrogenase (Oryctolagus cuniculus) (P46406 whole entry, looked up): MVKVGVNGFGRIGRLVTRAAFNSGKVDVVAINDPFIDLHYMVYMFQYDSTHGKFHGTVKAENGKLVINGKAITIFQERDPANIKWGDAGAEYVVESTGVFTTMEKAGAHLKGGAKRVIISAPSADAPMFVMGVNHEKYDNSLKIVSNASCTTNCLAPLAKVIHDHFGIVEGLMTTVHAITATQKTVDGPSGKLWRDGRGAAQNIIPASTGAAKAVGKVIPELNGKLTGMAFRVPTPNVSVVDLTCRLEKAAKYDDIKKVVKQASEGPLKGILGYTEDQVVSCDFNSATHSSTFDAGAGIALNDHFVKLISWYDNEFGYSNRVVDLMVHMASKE

The test concerns the target Glyceraldehyde-3-phosphate dehydrogenase (Oryctolagus cuniculus) (UniProt P46406). As to the kind of experiment: Extended Characterization of HPGD Inhibitors: Counterscreen Against rGAPDH. The following applies: rabbit GAPDH/diaphorase coupled resazurin fluorescence; series mostly up to 57.1 µM; activity change, negative = inhibition: at the top concentration. How it is done:
The central role of HPGD is to inactivate prostaglandins such as prostaglandin E2 (PGE2) or prostaglandin D2 (PGD2). These prostaglandins are involved in a number of processes, including inflammation, differentiation, and cellular signaling, which makes HPGD an important target for pharmacological intervention. The counterscreen for non-specific dehydrogenase activity was conducted using a rabbit glyceraldehyde-3-phosphate dehydrogenase (rGAPDH; Sigma Aldrich, St. Louis, MO) coupled assay system. In this assay, the rGAPDH-catalyzed conversion of NAD+ to NADH is coupled downstream to an additional enzyme, diaphorase (Sigma Aldrich, St. Louis, MO), which reduces the non-fluorescent molecule, resazurin, to a red fluorescent product, resorufin, in an NADH-dependent fashion. Thus, rGAPDH activity leads to an increase in fluorescence at 598 nm, and inhibitors of the reaction lead to a decrease in resorufin production and a subsequent decrease in fluorescence. The change in fluorescence between 0 and 30 minutes was measured, and data were normalized to control columns representing maximum signal (all components) and background (no rGAPDH). The buffer consisted of 100mM triethanolamine, pH 7.6, 5mM MgCl2 and 0.01% Tween-20, and the assay was run in black, solid-bottom, non-tissue culture-treated Greiner plates. NIH Chemical Genomics Center [NCGC] NIH Molecular Libraries Probe Centers Network [MLPCN] MLPCN Grant: MH084681 Assay Submitter (PI): Structural Genomics Consortium
3 uL of substrate buffer (final conc: 2 mM G3P, 1 mM NAD+, 0.1 mM resazurin, 0.1 mg/mL diaphorase) are added to the 1536-well plate before 23 nL of compound library is pinned into the well. Then, 1 uL of rGAPDH or 0x control (final conc: 2 nM and buffer only, resp.) are added and plate is immediate read for fluorescence on the ViewLux; ex 525, em 598, 1 second exposure, Bodipy Mirror), incubated for 30 at RT before a final read on the ViewLux with the same settings.
On to `Cc1cccc(-n2cnc3cc(C(=O)N4CCCC(C)(C)C4)ccc32)c1`, for which the “activity change, negative = inhibition” value is 4.68% (inactive).

As to `Cc1cc(-c2nnc3n2CCCCC3)c(C)n1-c1ccc(Cl)c(Cl)c1`, the “activity change, negative = inhibition” value is 7.74% (inactive).

Take `Cc1cc(-c2nnc3n2CCCCC3)c(C)n1-c1cccc(Cl)c1`: the “activity change, negative = inhibition” value is 4.12% (inactive).

Turning to `Cc1cccc(-n2cnc3cc(C(=O)N4CCCC(C(F)(F)F)C4)ccc32)c1` (centres undefined), the “activity change, negative = inhibition” value was 7.89% (inactive).

On to `O=C(c1ccc2c(c1)ncn2-c1cccc(C(F)(F)F)c1)N1CCCCC1`, for which the “activity change, negative = inhibition” value was 2.8% (inactive).

Turning to `O=C(c1ccc2c(c1)ncn2-c1cccc(Cl)c1)N1CCCCC1`, the “activity change, negative = inhibition” value is 6.42% (inactive).

Regarding `COc1ccc(-n2cnc3cc(C(=O)N4CCCCC4)ccc32)cc1`, the “activity change, negative = inhibition” value is 8.15% (inactive).

Regarding `Cc1ccc(-n2c(C)cc(-c3nnc4n3CCCCC4)c2C)cc1`, the “activity change, negative = inhibition” value was 9.72% (inactive).

Take `Cc1cc(-c2nnc3n2CCCCC3)c(C)n1-c1cccc(C(F)(F)F)c1`: the “activity change, negative = inhibition” value is 9.17% (inactive).
